The record followed here is the supplement of paper PMC6522484.

Molecules are shown by their SMILES. Several values for one entry are separate records, joined by “and”; a condition that tells them apart may be missing. Identical values can stand only once. ± gives the standard deviation of the averaged measurements.

The subject of test [1] is DLD1. The test can be described thus: cell viability (CellTiter-Glo) relative to plate median (fraction of plate median); higher = more viable cells. The settings on record: 5 µM; treatment time 24 h; reporter: 7TFP. Put shortly: (§1)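 Signals from firefly luciferase or CellTiterGlo readouts were normalised well by well to the plate median using webcellHTS2, additively and with no log transformation. They came from colorectal cancer cell lines stably holding lentiviral TCF/Wnt firefly luciferase reporters (7TFP or TCF4/Wnt), treated with library compounds at a final 5 µM for 24 h. The mean of two independent replicates is given.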

A further test relates to HCT116. The test is described as above. Conditions: 5 µM; treatment time 24 h; reporter: TCF4/Wnt. Put shortly: as §1
Test [2] deals with SW480. Described as above. Conditions: 5 µM; treatment time 24 h; reporter: 7TFP. The essentials: as §1
Test [3] concerns DLD1. The test can be described thus: TCF/Wnt firefly luciferase reporter signal relative to plate median (fraction of plate median); higher = higher Wnt reporter signal. Conditions: 5 µM; treatment time 24 h; reporter: 7TFP. Put shortly: as §1
In test [4] the test system is SW480. Described as above. Conditions: 5 µM; treatment time 24 h; reporter: 7TFP. Put shortly:
as §1

Regarding `O=c1cc(-c2cccc(O)c2)oc2ccc(O)cc12`, the cell viability in the test on DLD1 [1] is 1.05 ± 0.09; with HCT116 it was 0.98 ± 0.0057; in the test with SW480 [2], 1 ± 0.036. For the same molecule, the “TCF/Wnt firefly luciferase reporter signal” value in the test with DLD1 [3] is 1.19 ± 0.16; in the test with SW480 [4], 1.19 ± 0.14.
For the molecule `CC(C)=CCc1c(O)cc2oc(C)cc(=O)c2c1O`, the cell viability came out at 1 ± 0.036 in the test with DLD1 [1], 0.981 ± 0.055 in the test on HCT116 and 1 ± 0.024 with SW480 [2]. For the same molecule, the “TCF/Wnt firefly luciferase reporter signal” value in the test with DLD1 [3] was determined as 0.869 ± 0.15; with SW480 [4], 0.943 ± 0.095.
On to `CC(C)NNC(=O)c1ccncc1`, for which the cell viability stood at 1.02 ± 0.029 with DLD1 [1], 0.992 ± 0.054 in the test with HCT116 and 1 ± 0.083 in the test with SW480 [2]. For the same molecule, the “TCF/Wnt firefly luciferase reporter signal” value is 1.07 ± 0.042 with DLD1 [3] and 1.01 ± 0.021 with SW480 [4].
As for `Nc1ncn([C@@H]2O[C@H](CO)[C@@H](O)[C@H]2O)c(=O)n1`, the cell viability in the test on DLD1 [1] came out at 0.992 ± 0.011; with HCT116, 0.945 ± 0.035; with SW480 [2], 1.07 ± 0.092. The “TCF/Wnt firefly luciferase reporter signal” value in the test with DLD1 [3] worked out at 1.01 ± 0.13; with SW480 [4], 1.085 ± 0.0071.
Consider `COc1ccc(-c2c(O)c3c(OC)c4c(cc3oc2=O)OC(C)(C)C=C4)cc1`, for which the values for the cell viability in the test on DLD1 [1], in the test on HCT116 and with SW480 [2] were 1.01, 0.968 ± 0.088 and 0.9495 ± 0.0092, respectively. In addition, the entries for the “TCF/Wnt firefly luciferase reporter signal” value in the test with DLD1 [3] and in the test with SW480 [4] were 1.07 ± 0.014 and 1.07 ± 0.035, respectively.
Turning to `Oc1cc(O)c2c(c1)O[C@H](c1ccc(O)c(O)c1)[C@@H](O)C2`, the cell viability in the test with DLD1 [1] is 1.03 ± 0.014; in the test on HCT116, 1.03 ± 0.076; in the test with SW480 [2] it was 1.04 ± 0.042. Besides, the “TCF/Wnt firefly luciferase reporter signal” value in the test on DLD1 [3] was determined as 1.08 ± 0.014; with SW480 [4] it was 1.15 ± 0.035.
Turning to `CCCCCCCCCCCC1=C(O)C(=O)C=C(O)C1=O`, the cell viability was 1.01 ± 0.06 in the test with DLD1 [1], 1.12 ± 0.071 in the test with HCT116 and 0.9665 ± 0.00071 with SW480 [2]. Also, the “TCF/Wnt firefly luciferase reporter signal” value in the test with DLD1 [3] is 1.1 ± 0.028; in the test with SW480 [4], 1.075 ± 0.0071.
Take `COc1cc(C)c(C(=O)O)c(O)c1`: the cell viability in the test with DLD1 [1] came out at 1.05 ± 0.014; in the test with HCT116 it was 1.11 ± 0.14; in the test with SW480 [2] it was 1 ± 0.037. Besides, the “TCF/Wnt firefly luciferase reporter signal” value in the test with DLD1 [3] turned out to be 0.924 ± 0.0085; in the test on SW480 [4] it was 0.986 ± 0.02.
Taken in the same sequence, the figures for `CN1Cc2c(N)cccc2C(c2ccccc2)C1` (stereo not given) were 1.05 ± 0.014, 1.15 ± 0.021, 1.03 ± 0.05, 1.02 ± 0.14 and 1.04 ± 0.014.
For the molecule `CCCC(=O)Nc1ncnc2c1ncn2[C@@H]1O[C@@H]2COP(=O)(O)O[C@H]2[C@H]1OC(=O)CCC`, the results for the cell viability in the test with DLD1 [1], in the test on HCT116 and in the test with SW480 [2] were 0.945 ± 0.055, 0.957 ± 0.026 and 0.987 ± 0.0071, respectively. In addition, the entries for the “TCF/Wnt firefly luciferase reporter signal” value in the test with DLD1 [3] and in the test on SW480 [4] were 1.11 ± 0.17 and 1.09 ± 0.014, respectively.
Regarding `O=C1[C@H](CC[C@H](O)c2ccc(F)cc2)[C@@H](c2ccc(O)cc2)N1c1ccc(F)cc1`, the cell viability with DLD1 [1] worked out at 0.828 ± 0.15; with HCT116, 1.01 ± 0.063; in the test on SW480 [2], 0.961 ± 0.084. Also, the “TCF/Wnt firefly luciferase reporter signal” value with DLD1 [3] was 0.952 ± 0.17; in the test on SW480 [4] it was 0.919 ± 0.11.
Consider `C=C1C2CC[C@@]3(C)[C@H](c4ccoc4)OC(=O)C[C@]13O[C@H]1CC(=O)C(C)(C)[C@H](C(O)C(=O)OC)[C@@]21C` (stereo not given in full), for which the cell viability in the test with DLD1 [1] worked out at 0.97 ± 0.042; with HCT116, 1.01 ± 0.087; in the test with SW480 [2] it was 0.991 ± 0.055. For the same molecule, the figures for the “TCF/Wnt firefly luciferase reporter signal” value in the test on DLD1 [3] and in the test on SW480 [4] were 1.02 ± 0.11 and 1.02 ± 0.047, respectively.
Take `C[C@H](CCC(=O)O)[C@H]1CC[C@H]2[C@@H]3C(=O)C[C@@H]4CC(=O)CC[C@]4(C)[C@H]3CC(=O)[C@]12C`: the cell viability was 0.956 and 0.954 in the test on DLD1 [1]; 0.911 and 0.941 in the test with HCT116; 0.912 and 0.967 in the test with SW480 [2]. The “TCF/Wnt firefly luciferase reporter signal” value is 0.894 and 1.06 in the test with DLD1 [3]; 1.05 and 1.15 with SW480 [4].
For the molecule `COc1ccc([C@@H]2Sc3ccccc3N(CCN(C)C)C(=O)[C@@H]2OC(C)=O)cc1`, the figures for the cell viability in the test on DLD1 [1], in the test on HCT116 and in the test with SW480 [2] were 0.931 ± 0.17, 0.975 ± 0.028 and 1.01 ± 0.033, respectively. For the same molecule, the “TCF/Wnt firefly luciferase reporter signal” value with DLD1 [3] is 0.883 ± 0.029; in the test with SW480 [4] it was 0.989 ± 0.059.
In the case of `C/C=C/C=C/c1cc2cc3c(c(O)c2c(=O)[nH]1)C1(CC3)C(O)=c2c(=O)c3c(=O)cc(OC)c(=O)c=3c(=O)c2=C1O` (stereo not given) [Fredericamycin], the cell viability was determined as 1.03 ± 0.042 in the test on DLD1 [1], 0.934 ± 0.022 with HCT116 and 1.04 ± 0.076 in the test on SW480 [2]. In addition, the “TCF/Wnt firefly luciferase reporter signal” value in the test on DLD1 [3] is 1.06 ± 0.21; with SW480 [4], 0.981 ± 0.084.
